± gives the standard deviation of the averaged measurements.
Legend:
DLD1 [1] = assay: cell viability (CellTiter-Glo) relative to plate median (fraction of plate median); higher = more viable cells; details: 5 µM; treatment time 24 h; reporter: 7TFP
Method in brief: (§1)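 Colorectal cancer cell lines stably carrying lentiviral TCF/Wnt firefly luciferase reporters (7TFP or TCF4/Wnt) were plated in 384-well plates and, 24 h later, given library compounds at a final 5 µM for 24 h. Firefly luciferase or CellTiterGlo luminescence was read on parallel plates with a Tecan F500 reader. Each well's signal was normalised to the plate median in webcellHTS2 (additive, without log transformation). Values are the mean of two independent replicates.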

HCT116 = assay: as above; details: 5 µM; treatment time 24 h; reporter: TCF4/Wnt
Method in brief: as §1

SW480 [2] = assay: as above; details: 5 µM; treatment time 24 h; reporter: 7TFP
Method in brief: as §1

DLD1 [3] = assay: TCF/Wnt firefly luciferase reporter signal relative to plate median (fraction of plate median); higher = higher Wnt reporter signal; details: 5 µM; treatment time 24 h; reporter: 7TFP
Method in brief: as §1

SW480 [4] = assay: as above; details: 5 µM; treatment time 24 h; reporter: 7TFP
Method in brief: as §1

## O=C(O)/C=C/C=C/c1ccccc1
DLD1 [1]
  cell viability: 0.976 ± 0.16
HCT116
  cell viability: 0.9625 ± 0.0092
SW480 [2]
  cell viability: 0.98 ± 0.0057
DLD1 [3]
  TCF/Wnt firefly luciferase reporter signal: 0.906 ± 0.028
SW480 [4]
  TCF/Wnt firefly luciferase reporter signal: 0.729 ± 0.071

## Cc1cc(C2CCCCC2)n(O)c(=O)c1
DLD1 [1]
  cell viability: 1.02 ± 0.014
HCT116
  cell viability: 0.454 ± 0.12
SW480 [2]
  cell viability: 1.24 ± 0.18
DLD1 [3]
  TCF/Wnt firefly luciferase reporter signal: 0.795 ± 0.077
SW480 [4]
  TCF/Wnt firefly luciferase reporter signal: 1 ± 0.13

## C[C@H]1c2cccc(O)c2C(=O)C2=C(O)[C@]3(O)C(=O)C(C(N)=O)=C(O)[C@@H](N(C)C)[C@@H]3[C@@H](O)[C@@H]21
DLD1 [1]
  cell viability: 0.942 ± 0.096
HCT116
  cell viability: 0.964 ± 0.033
SW480 [2]
  cell viability: 0.975 ± 0.0028
DLD1 [3]
  TCF/Wnt firefly luciferase reporter signal: 0.967 ± 0.23
SW480 [4]
  TCF/Wnt firefly luciferase reporter signal: 1.03 ± 0.18

## COc1c(C)c2c(c(O)c1C/C=C(\C)CCC(=O)O)C(=O)OC2
DLD1 [1]
  cell viability: 1.03 ± 0.12
HCT116
  cell viability: 0.802 ± 0.03
SW480 [2]
  cell viability: 1.03 ± 0.065
DLD1 [3]
  TCF/Wnt firefly luciferase reporter signal: 1.045 ± 0.0071
SW480 [4]
  TCF/Wnt firefly luciferase reporter signal: 1.14 ± 0.11

## COC(=O)[C@@H]1OC(=O)C2OC23[C@@]1(C)CCC1[C@@]2(C)CCC(=O)C(C)(C)C2C[C@@H](OC(C)=O)[C@]13C (stereo not given in full)
DLD1 [1]
  cell viability: 0.993 ± 0.011
HCT116
  cell viability: 1.07 ± 0.078
SW480 [2]
  cell viability: 1.01 ± 0.017
DLD1 [3]
  TCF/Wnt firefly luciferase reporter signal: 0.86 ± 0.037
SW480 [4]
  TCF/Wnt firefly luciferase reporter signal: 1.03 ± 0.046

## CC(=O)OC1CCC23CC1(C)CCC2C(C)(C)CC3OC(C)=O (stereo not given)
DLD1 [1]
  cell viability: 0.999 ± 0.044
HCT116
  cell viability: 1.09 ± 0.021
SW480 [2]
  cell viability: 1.02 ± 0.042
DLD1 [3]
  TCF/Wnt firefly luciferase reporter signal: 1.03 ± 0.014
SW480 [4]
  TCF/Wnt firefly luciferase reporter signal: 0.93 ± 0.04

## C#C[C@]1(O)CC[C@H]2[C@@H]3CCC4=CC(=O)CC[C@@H]4[C@H]3CC[C@@]21C
DLD1 [1]
  cell viability: 1.15 ± 0.085
HCT116
  cell viability: 0.9935 ± 0.0092
SW480 [2]
  cell viability: 1.04 ± 0.064
DLD1 [3]
  TCF/Wnt firefly luciferase reporter signal: 0.847 ± 0.27
SW480 [4]
  TCF/Wnt firefly luciferase reporter signal: 0.931 ± 0.03

## COc1cc(C(N)=O)ccc1O [4-Hydroxy-3-methoxy-benzoic acid amide, Vanillic acid amide]
DLD1 [1]
  cell viability: 0.953 ± 0.032
HCT116
  cell viability: 1.125 ± 0.0071
SW480 [2]
  cell viability: 1.06 ± 0.014
DLD1 [3]
  TCF/Wnt firefly luciferase reporter signal: 1.06 ± 0.086
SW480 [4]
  TCF/Wnt firefly luciferase reporter signal: 0.942 ± 0.064

## CNC(=C[N+](=O)[O-])NCCSCc1ccc(CN(C)C)o1
DLD1 [1]
  cell viability: 0.892 ± 0.018
HCT116
  cell viability: 0.983 ± 0.024
SW480 [2]
  cell viability: 0.974 ± 0.011
DLD1 [3]
  TCF/Wnt firefly luciferase reporter signal: 0.998 ± 0.017
SW480 [4]
  TCF/Wnt firefly luciferase reporter signal: 0.953 ± 0.016

## CC(C)[C@@H]1CC[C@@H](C)C[C@H]1OC(=O)c1ccccc1
DLD1 [1]
  cell viability: 1.01 ± 0.025
HCT116
  cell viability: 1.03 ± 0.057
SW480 [2]
  cell viability: 1.06 ± 0.042
DLD1 [3]
  TCF/Wnt firefly luciferase reporter signal: 1.01 ± 0.19
SW480 [4]
  TCF/Wnt firefly luciferase reporter signal: 0.996 ± 0.02

## C/C1=C2/[N-][C@H]([C@H](CC(N)=O)[C@@]2(C)CCC(=O)NC[C@@H](C)OP(=O)([O-])O[C@H]2[C@@H](O)[C@@H](n3cnc4cc(C)c(C)cc43)O[C@@H]2CO)[C@]2(C)N=C(/C(C)=C3N=C(/C=C4N=C1[C@@H](CCC(N)=O)C\4(C)C)[C@@H](CCC(N)=O)[C@]\3(C)CC(N)=O)[C@@H](CCC(N)=O)[C@]2(C)CC(N)=O.[CH2-][C@H]1O[C@H](n2cnc3c(N)ncnc32)[C@@H](O)[C@H]1O.[Co+3]
DLD1 [1]
  cell viability: 0.933 ± 0.021
HCT116
  cell viability: 0.964 ± 0.18
SW480 [2]
  cell viability: 0.998 ± 0.045
DLD1 [3]
  TCF/Wnt firefly luciferase reporter signal: 0.968 ± 0.13
SW480 [4]
  TCF/Wnt firefly luciferase reporter signal: 0.971 ± 0.2

## C[C@@H]1C[C@H]2[C@@H]3CCC4=CC(=O)C=C[C@]4(C)[C@@]3(F)[C@@H](O)C[C@]2(C)[C@@]1(O)C(=O)CO
DLD1 [1]
  cell viability: 1.06 ± 0.071
HCT116
  cell viability: 1.05 ± 0.057
SW480 [2]
  cell viability: 0.977 ± 0.016
DLD1 [3]
  TCF/Wnt firefly luciferase reporter signal: 1.04 ± 0.082
SW480 [4]
  TCF/Wnt firefly luciferase reporter signal: 1.05 ± 0.035

## CC(=O)[C@@]1(O)CC[C@H]2[C@@H]3C[C@H](C)C4=CC(=O)C=C[C@]4(C)[C@@]3(F)[C@@H](O)C[C@@]21C
DLD1 [1]
  cell viability: 1.07 ± 0.085
HCT116
  cell viability: 1.03
SW480 [2]
  cell viability: 0.957 ± 0.044
DLD1 [3]
  TCF/Wnt firefly luciferase reporter signal: 0.985 ± 0.079
SW480 [4]
  TCF/Wnt firefly luciferase reporter signal: 0.99 ± 0.057

## C[C@]12C=CC(=O)C=C1CC[C@@H]1[C@@H]2C(=O)C[C@@]2(C)[C@H]1CC[C@]2(O)C(=O)CO
DLD1 [1]
  cell viability: 1 ± 0.085
HCT116
  cell viability: 1.125 ± 0.0071
SW480 [2]
  cell viability: 1.07 ± 0.057
DLD1 [3]
  TCF/Wnt firefly luciferase reporter signal: 1.035 ± 0.0071
SW480 [4]
  TCF/Wnt firefly luciferase reporter signal: 0.91 ± 0.17

## NC1(C(=O)O)CCCC1
DLD1 [1]
  cell viability: 0.9495 ± 0.00071
HCT116
  cell viability: 1.02 ± 0.035
SW480 [2]
  cell viability: 0.9955 ± 0.0064
DLD1 [3]
  TCF/Wnt firefly luciferase reporter signal: 1.02 ± 0.081
SW480 [4]
  TCF/Wnt firefly luciferase reporter signal: 1.055 ± 0.0071

## CCCCOC(=O)c1ccc(N)cc1
DLD1 [1]
  cell viability: 1.02 ± 0.054
HCT116
  cell viability: 0.942 ± 0.023
SW480 [2]
  cell viability: 0.961 ± 0.021
DLD1 [3]
  TCF/Wnt firefly luciferase reporter signal: 0.936 ± 0.027
SW480 [4]
  TCF/Wnt firefly luciferase reporter signal: 1.03 ± 0.083

## CC(=O)OCC(=O)[C@@]1(O)CC[C@H]2[C@@H]3C[C@H](C)C4=CC(=O)C=C[C@]4(C)[C@H]3[C@@H](O)C[C@@]21C [6alpha-METHYLPREDNISOLONE ACETATE]
DLD1 [1]
  cell viability: 1.03 ± 0.05
HCT116
  cell viability: 0.957 ± 0.22
SW480 [2]
  cell viability: 0.994 ± 0.037
DLD1 [3]
  TCF/Wnt firefly luciferase reporter signal: 0.904 ± 0.15
SW480 [4]
  TCF/Wnt firefly luciferase reporter signal: 0.937 ± 0.073

## CC(C)(S)[C@@H](N)C(=O)O
DLD1 [1]
  cell viability: 0.991 ± 0.027
HCT116
  cell viability: 0.956 ± 0.13
SW480 [2]
  cell viability: 0.9765 ± 0.0092
DLD1 [3]
  TCF/Wnt firefly luciferase reporter signal: 1.09 ± 0.014
SW480 [4]
  TCF/Wnt firefly luciferase reporter signal: 1.16 ± 0.11

## CC(=O)CC(c1ccccc1)c1c(O)c2ccccc2oc1=O (stereo not given)
DLD1 [1]
  cell viability: 1.02 ± 0.056
HCT116
  cell viability: 1.14 ± 0.078
SW480 [2]
  cell viability: 0.989 ± 0.073
DLD1 [3]
  TCF/Wnt firefly luciferase reporter signal: 0.935 ± 0.062
SW480 [4]
  TCF/Wnt firefly luciferase reporter signal: 1.12 ± 0.028

## NC1=NCCN1CC(=O)O
DLD1 [1]
  cell viability: 0.897 ± 0.036
HCT116
  cell viability: 1.03 ± 0.072
SW480 [2]
  cell viability: 0.976 ± 0.0014
DLD1 [3]
  TCF/Wnt firefly luciferase reporter signal: 1.06 ± 0.094
SW480 [4]
  TCF/Wnt firefly luciferase reporter signal: 0.985 ± 0.016

## CN(C)CC/C=C1/c2ccccc2Sc2ccc(Cl)cc21
DLD1 [1]
  cell viability: 0.835 ± 0.21
HCT116
  cell viability: 0.98 ± 0.019
SW480 [2]
  cell viability: 0.934 ± 0.016
DLD1 [3]
  TCF/Wnt firefly luciferase reporter signal: 1.07 ± 0.042
SW480 [4]
  TCF/Wnt firefly luciferase reporter signal: 0.967 ± 0.061

## COC(=O)c1c(C)cc(O)cc1O
DLD1 [1]
  cell viability: 0.999 ± 0.03
HCT116
  cell viability: 0.837 ± 0.23
SW480 [2]
  cell viability: 1 ± 0.037
DLD1 [3]
  TCF/Wnt firefly luciferase reporter signal: 1.15 ± 0.014
SW480 [4]
  TCF/Wnt firefly luciferase reporter signal: 0.984 ± 0.11

## CS(=O)(=O)OCCCCOS(C)(=O)=O
DLD1 [1]
  cell viability: 1.12 ± 0.2
HCT116
  cell viability: 1.06 ± 0.028
SW480 [2]
  cell viability: 1.06 ± 0.05
DLD1 [3]
  TCF/Wnt firefly luciferase reporter signal: 0.9365 ± 0.005
SW480 [4]
  TCF/Wnt firefly luciferase reporter signal: 0.984 ± 0.037

## CC1(C)[C@@H](O[C@H]2O[C@H](C(=O)O)[C@@H](O)[C@H](O)[C@H]2O[C@@H]2O[C@H](C(=O)O)[C@@H](O)[C@H](O)[C@H]2O)CC[C@]2(C)[C@H]3C(=O)C=C4[C@@H]5C[C@@](C)(C(=O)O)CC[C@]5(C)CC[C@@]4(C)[C@]3(C)CC[C@@H]12
DLD1 [1]
  cell viability: 1.04 ± 0.042
HCT116
  cell viability: 1.14
SW480 [2]
  cell viability: 1.02 ± 0.03
DLD1 [3]
  TCF/Wnt firefly luciferase reporter signal: 1.22 ± 0.13
SW480 [4]
  TCF/Wnt firefly luciferase reporter signal: 1.16 ± 0.092

## O=[N+]([O-])c1cccc2c(Br)[nH]nc12
DLD1 [1]
  cell viability: 0.994 ± 0.0057
HCT116
  cell viability: 1.02 ± 0.021
SW480 [2]
  cell viability: 0.957 ± 0.034
DLD1 [3]
  TCF/Wnt firefly luciferase reporter signal: 0.984 ± 0.037
SW480 [4]
  TCF/Wnt firefly luciferase reporter signal: 0.967 ± 0.13

Reference: the supplement of paper PMC6522484
